Results reported in paper PMC13494018.

B1: design_610_f34cc193-997c-4684-af32-2a8002718429_1156_dldesign_0_cycle1_af2pred (protein)
chain: NPLVKQAEKNYKKAKEMAELGLASTDPLAIRSYAAFGDSLYNNAAELLKKAGKEEEAKKVEAEGEEKKAALLAKAKAAA
B2: design_610_f34cc193-997c-4684-af32-2a8002718429_285_dldesign_0_cycle1_af2pred (protein)
chain: LAAEVAAAEAAAAAAAAAAKALGATATAAALRAMAEDAARSTPEEAAAARDFAEAMLTVLTARLAAAKAAAA
B3: design_610_f34cc193-997c-4684-af32-2a8002718429_661_dldesign_0_cycle1_af2pred (protein)
chain: AKAQAEAQLAQGQKLLEQAKKNLASGKNAVAALSNARGAYVLFQGAAYIAAKTDPELAKKAKEAAKQAEELAKQAQAAIAAA
B4: design_610_f34cc193-997c-4684-af32-2a8002718429_1271_dldesign_0_cycle1_af2pred (protein)
chain: SGRVRQAQRLVEMAEELVETGEKEEAEKGKQLADAARALAEEALRRGDDPEAAKEVLERAKEVEKRAEEAIKA
B5: design_611_394c5ea9-a0d3-47c4-9d48-89ba6a28fdd0_577_dldesign_0_cycle1_af2pred (protein)
chain: VAAQLAAAQAKVDDVTAKVAEAKAAAKADPAEGVKIANATIGAAIDAMKAAKTYPPEVAAAAIAALSAQLAEASKIAISAQAKLDA
B6: design_611_394c5ea9-a0d3-47c4-9d48-89ba6a28fdd0_579_dldesign_0_cycle1_af2pred (protein)
chain: DAAAQSKALQAQVAQAQALVEQARAAAADPARARALALQAFRQAQAVNRQAIALGDTATAAAAGEVMVAAARVLAA
B7: design_610_f34cc193-997c-4684-af32-2a8002718429_1172_dldesign_0_cycle1_af2pred (protein)
chain: LTEEEAKKLLADAKQLLELAEAALADPRFARTAITAADQAAALAKEAAKHPKVAAEAKALAARAEEVRKAAEEAAA
B8: design_611_394c5ea9-a0d3-47c4-9d48-89ba6a28fdd0_498_dldesign_0_cycle1_af2pred (protein)
chain: AAAATLAQVKELIAQAKADPANAAALLSQAIRLAVTTAIAAAAAGDTAAAVALSQAAIEAMKALDEVSKAA
B9: design_610_f34cc193-997c-4684-af32-2a8002718429_1476_dldesign_0_cycle1_af2pred (protein)
chain: ARAAAIAEEAVRFANAASARALAAAVKTTPEANAQITALVVQLLEEADRARKATDPAEAEAHFEAARALAAEAEAIAAAALA
B10: design_611_394c5ea9-a0d3-47c4-9d48-89ba6a28fdd0_317_dldesign_0_cycle1_af2pred (protein)
chain: AEAIQKANDALQEALDYLKEMSEIAKTEKLQEAVKQIQEKVGKAAQYAIDAVKNPEKAAEYAKKAKEEAEKAKEIYEKAKKES
B11: design_610_f34cc193-997c-4684-af32-2a8002718429_1837_dldesign_0_cycle1_af2pred (protein)
chain: NQVAAIAAANQALGERAYAEGLALYAADPEANREAARAAFVRAYAYFNAAAGAAIVLGDAAAAAAAQAKAEEAKAHAEALKA
B12: design_610_f34cc193-997c-4684-af32-2a8002718429_532_dldesign_0_cycle1_af2pred (protein)
chain: MPQAEQAAQAAAKSGESLMKLAESIWSSTPEYRKAHKESILGALEVARDLYEYAAKQGGEEYKKKAEEAKAKYKEVKETL
B13: design_610_f34cc193-997c-4684-af32-2a8002718429_2276_dldesign_0_cycle1_af2pred (protein)
chain: AAAAAAAAAEAAARAARAKEVGQKTLDAVAARAKELGARSPALGEAEQLRLKSTAAVLAGDEAAAKAYAAQAGAILAAA
B14: design_610_f34cc193-997c-4684-af32-2a8002718429_1694_dldesign_0_cycle1_af2pred (protein)
chain: AAAAAELALRSAEALLRSARENAAAGTISPEGLRGAAEVIKDLARYAGELGGPEAAARAEELIAEADAVVA
B15: design_610_f34cc193-997c-4684-af32-2a8002718429_1550_dldesign_0_cycle1_af2pred (protein)
chain: SAAIQEQTAKDWAAVLEAAAARSTEAGIRLARAVAEVFRDDPELAEATAAALTNAEVAAALRAALEEARAAAA
B16: design_610_f34cc193-997c-4684-af32-2a8002718429_921_dldesign_0_cycle1_af2pred (protein)
chain: AEAVAVAAMLGLLRNAADHPESAEKLAEIARDMALATGVPAEKVKEVFEEGARYAREKGNEEAAKIIEEKGEEAVKAAKAA
B17: design_610_f34cc193-997c-4684-af32-2a8002718429_895_dldesign_0_cycle1_af2pred (protein)
chain: SSAEALARRTAEAMVRLAERRIREAAEEGLEKARETAEKWARFAEEALPPEVGAETAKRIREAAERIVRRKEEE
B18: design_610_f34cc193-997c-4684-af32-2a8002718429_328_dldesign_0_cycle1_af2pred (protein)
chain: MEAAKAAVEAARAEADALLAAAEASPDPGEATALAVDALRTVSAARREIEATYGPEAGALADAVLAEVRARVAALNRRLIA
B19: design_610_f34cc193-997c-4684-af32-2a8002718429_2117_dldesign_0_cycle1_af2pred (protein)
chain: AAAAETASKAGEATIEALKAGAEAARLAEELGLDPAPYHQKAAQAIAALQAGEGSLETVTALKEELEKAAKELKEKV
B20: design_610_f34cc193-997c-4684-af32-2a8002718429_1816_dldesign_0_cycle1_af2pred (protein)
chain: AEAEALAAQARAHAHKALQEVSLGGDQAEADAHLAKAEEYAAQAKALDPEIGAQTQKIIDQYKALMAQAR
B21: design_610_f34cc193-997c-4684-af32-2a8002718429_868_dldesign_0_cycle1_af2pred (protein)
chain: DALAKAQKQAKATAEEAKKKAEEAKAAGNSAAAQMYENGAKVAEEGAKGDLKTVKAAIERGKTLIKAGDAIAAA
B22: design_610_f34cc193-997c-4684-af32-2a8002718429_824_dldesign_0_cycle1_af2pred (protein)
chain: DALVAEARRLLQEAARLLGTGSAAYIAGDKAAAVAAFKEAIGLAKKALELAKAAGDEALAASAQGLIELAEGLLAAAEA
B23: design_610_f34cc193-997c-4684-af32-2a8002718429_489_dldesign_0_cycle1_af2pred (protein)
chain: EKEKKIKELLEKGLEKMKKAAELTGDPGMQTYLKMAENNVKTNSPKDAAKINAELAKIAAGHAASLDPEAAKLVEEAYKLFKEAAKL
B24: design_610_f34cc193-997c-4684-af32-2a8002718429_742_dldesign_0_cycle1_af2pred (protein)
chain: MERAEKLIEKVKEIASLPKSKEEEQEELALKVAEEAAKLTPEEQQKVIQAMLEYAEKSGSTALLRGANRIFAA
B25: design_610_f34cc193-997c-4684-af32-2a8002718429_136_dldesign_0_cycle1_af2pred (protein)
chain: SLNGTAGAGIVELLKALAEAQKWKALDPEFFGAAAKEIAAETAAAAQAAVAGDYEAAIAEVKAGKAVAEKAKKHAAEIA
B26: design_610_f34cc193-997c-4684-af32-2a8002718429_2398_dldesign_0_cycle1_af2pred (protein)
chain: AAAEIARRTVEAGVRQAFAASPEEAERLAENLAKIVEGLAGPEVGERVREIVREGLRLAEKFPEYREEIAEETAERAAELVYEALS
B27: design_610_f34cc193-997c-4684-af32-2a8002718429_692_dldesign_0_cycle1_af2pred (protein)
chain: SAARAAAAAAVHAKVYAVLEKQAEEALKKAAEVAKKLGDEKFYKEAKKEAEEAKKLAKESPGEGLKAITELKQKVKEAAKKAEA
B28: design_610_f34cc193-997c-4684-af32-2a8002718429_743_dldesign_0_cycle1_af2pred (protein)
chain: EEEEKKKKAKEYVEKAKKLAEQAAKSTVEQAHQYLGQAVELAAKVHELGVLPEEANKVLAQASANALALA
B29: design_610_f34cc193-997c-4684-af32-2a8002718429_1191_dldesign_0_cycle1_af2pred (protein)
chain: AEATGQAYADILVQSARSLAAAGASPEDVVQAMDSIAQAAIDELGEEGKKYAAKGAEKAAEEVKKLNPEAAKAVAKRAEELKKQA
B30: design_611_394c5ea9-a0d3-47c4-9d48-89ba6a28fdd0_264_dldesign_0_cycle1_af2pred (protein)
chain: AADEAAKKAIKQLKASVEAAARNARALAGSPDAPRAVKALKELAKVAAEGALGIAKATKDPEVAKEAKKAAEEIKKIAEETAKEIEA
B31: design_610_f34cc193-997c-4684-af32-2a8002718429_954_dldesign_0_cycle1_af2pred (protein)
chain: MEEAKEKAEEAKKEAKEAIEKLRKVAEKAKAHPDGAEIQRRVDIAVAAVKGLLKNAEASPNPEDSLKIYEVAKELAEAERERVEAILK
B32: design_610_f34cc193-997c-4684-af32-2a8002718429_1084_dldesign_0_cycle1_af2pred (protein)
chain: SAAQQAKQKALELFEQAAKLAAKYDPKAAEKFNKAKEALQAGDLGGALKYATEGVNILAKNASQEAADEVRAIATQGLISYAQAQILA
B33: design_610_f34cc193-997c-4684-af32-2a8002718429_2230_dldesign_0_cycle1_af2pred (protein)
chain: SADQAEKQKLLAKFNEVSGEALELMEELTKAGDYETVQQVSRLLGQANGLAVAATDAATAKAALKVAEEALKLAKEALKKA
B34: design_610_f34cc193-997c-4684-af32-2a8002718429_2308_dldesign_0_cycle1_af2pred (protein)
chain: AAAAEAAAARLAAAKAALAAAQAKGAELAAQSPGAGIGYVWAAAVRLGETLGPEAAALAAQARAAAAAQNRALLAQSAA
B35: design_611_394c5ea9-a0d3-47c4-9d48-89ba6a28fdd0_592_dldesign_0_cycle1_af2pred (protein)
chain: DALKLIEAAAKLAKKIGLEEAAKLAEEAAKLLATGDPEAAGQGVLLLSKAYALAAADPKAAEAAALLRAALAAAAKEAIALARAAR
B36: design_610_f34cc193-997c-4684-af32-2a8002718429_291_dldesign_0_cycle1_af2pred (protein)
chain: AEERAKELAEELKELLAKAVADPSKAGEYLGRALELLAELQALAAEHPEVAPYAEEAHRALGAGNKALLAAIAA
B37: design_610_f34cc193-997c-4684-af32-2a8002718429_938_dldesign_0_cycle1_af2pred (protein)
chain: SPQAELDAFLGETLETSREISAILEKNRDKVPEEVRNKISDLLNKALSYASKAALGVDPEGAAKAKKYLEEAKKLTEEAVKLA
B38: design_610_f34cc193-997c-4684-af32-2a8002718429_1045_dldesign_0_cycle1_af2pred (protein)
chain: MTPGELGELALEALRLAAEAARLAAEDPRFAPAAAAFRAAFIEIARGGDPEEALRLYEEGLRLYEAALAAWRAA

What follows are binders tested against CD276, Q5ZPR3.
Chain of CD276, Q5ZPR3 (Q5ZPR3 whole entry): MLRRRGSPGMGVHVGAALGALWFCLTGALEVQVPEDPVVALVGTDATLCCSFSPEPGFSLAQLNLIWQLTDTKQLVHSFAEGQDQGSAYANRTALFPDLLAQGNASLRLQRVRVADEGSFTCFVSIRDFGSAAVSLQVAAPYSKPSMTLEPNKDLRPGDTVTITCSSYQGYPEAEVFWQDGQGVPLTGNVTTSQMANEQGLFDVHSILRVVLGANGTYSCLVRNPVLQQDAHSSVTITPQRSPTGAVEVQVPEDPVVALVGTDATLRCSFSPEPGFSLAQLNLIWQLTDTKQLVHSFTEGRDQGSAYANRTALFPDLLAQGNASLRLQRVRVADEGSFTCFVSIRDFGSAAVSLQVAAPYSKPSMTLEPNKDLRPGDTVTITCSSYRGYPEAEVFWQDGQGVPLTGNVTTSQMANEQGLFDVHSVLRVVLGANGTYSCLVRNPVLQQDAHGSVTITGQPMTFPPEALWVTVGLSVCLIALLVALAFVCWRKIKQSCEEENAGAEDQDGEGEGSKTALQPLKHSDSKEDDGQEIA

Binding in a display sort, inactive:
B1 not found, B2 not found, B3 not found, B4 not found, B5 not found, B6 not found, B7 not found, B8 not found, B9 not found, B10 not found, B11 not found, B12 not found, B13 not found, B14 not found, B15 not found, B16 not found, B17 not found, B18 not found, B19 not found, B20 not found, B21 not found, B22 not found, B23 not found, B24 not found, B25 not found, B26 not found, B27 not found, B28 not found, B29 not found, B30 not found, B31 not found, B32 not found, B33 not found, B34 not found, B35 not found, B36 not found, B37 not found, B38 not found
